Reference: PubChem BioAssay AID1159580 (chemical genetic matrix, 2015)
Where “and” joins values, the source holds several entries; their conditions need not be identical. Identical values can stand only once. The whole screen tested about 5,500 compounds, of which about 2,000 (36%) were called active. Another 18% or so got no clear call; they are omitted. Cut-off read from the data, not from the text of the source: active = normalized growth mostly below about 0.91 (no sharp cut-off); inconclusive = no clear call, values can overlap the other calls; inactive = mostly above about 0.92. Some of the results follow.

Assay: chemical genetic growth profiling, strain panel (AID 1159580);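 note: tested at 20 µM; growth read once vehicle control cultures reached saturation at 30 °C; 1 = growth at the plate median or of vehicle wells; lower values mean less growth of the strain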
Conditions: S. cerevisiae deletion strains, growth OD

Measured: normalized growth

Nc1ccc(S(=O)(=O)Nc2ccc(Cl)nn2)cc1
inactive: locus YAL013W, strain DEP1, hits give low values 1.01 | locus YAL021C, strain ccr4, hits give low values 0.982 | locus YAL026C, strain drs2, hits give low values 0.996 | locus YAL030W, strain snc1, hits give low values 0.985 | locus YBL061C, strain skt5, hits give low values 0.984 | locus YBR009C, strain hhf1, hits give low values 0.994 | locus YBR021W, strain FUR4, hits give low values 0.977 | locus YBR023C, strain chs3, hits give low values 0.984 | locus YBR171W, strain sec66, hits give low values 0.976 | locus YBR229C, strain ROT2, hits give low values 0.995 | locus YBR231C, strain swc5, hits give low values 0.995 | locus YBR279W, strain paf1, hits give low values 0.998 | locus YCL011C, strain gbp2, hits give low values 0.987 | locus YCL016C, strain dcc1, hits give low values 0.971 | locus YCL029C, strain bik1, hits give low values 0.996 | locus YCL061C, strain MRC1, hits give low values 0.984 | locus YCL069W, strain vba3, hits give low values 0.993 | locus YCR088W, strain abp1, hits give low values 0.987 | locus YDL005C, strain med2, hits give low values 0.996 | locus YDL035C, strain GPR1, hits give low values 1.02 | locus YDL040C, strain nat1, hits give low values 0.992 | locus YDL074C, strain BRE1, hits give low values 0.978 | locus YDL101C, strain DUN1, hits give low values 1.01 | locus YDL134C, strain PPH21, hits give low values 1.01 | locus YDL185W, strain tfp1, hits give low values 1.01 | locus YDL192W, strain arf1, hits give low values 1.01 | locus YDR001C, strain nth1, hits give low values 0.987 | locus YDR069C, strain doa4, hits give low values 0.999 | locus YDR101C, strain arx1, hits give low values 0.961 | locus YDR137W, strain rgp1, hits give low values 0.996 | locus YDR150W, strain NUM1, hits give low values 0.999 | locus YDR159W, strain sac3, hits give low values 1.02 | locus YDR162C, strain NBP2, hits give low values 1.02 | locus YDR195W, strain ref2 0.968 | locus YDR297W, strain sur2, hits give low values 0.993 | locus YDR318W, strain mcm21, hits give low values 1 | locus YDR334W, strain swr1, hits give low values 0.984 | locus YDR335W, strain msn5, hits give low values 0.994 | locus YDR388W, hits give low values 1.01 | locus YDR392W, strain spt3, hits give low values 0.929 | locus YDR502C, strain sam2, hits give low values 1 | locus YEL003W, strain gim4, hits give low values 1 | locus YEL037C, strain rad23, hits give low values 0.991 | locus YEL061C, strain CIN8 (second series), hits give low values 0.992 | locus YEL061C, strain CIN8, hits give low values 1 | locus YER015W, strain faa2, hits give low values 0.973 | locus YER016W, strain bim1, hits give low values 1 | locus YER110C, hits give low values 1.01 | locus YER111C, strain swi4, hits give low values 0.986 | locus YER155C, strain BEM2 (second series), hits give low values 1 | locus YER155C, strain BEM2, hits give low values 0.998 | locus YER167W, strain BCK2, hits give low values 1.01 | locus YFR010W, strain ubp6, hits give low values 0.99 | locus YGL078C, strain dbp3, hits give low values 1 | locus YGL086W, strain mad1, hits give low values 0.988 | locus YGL167C, strain pmr1, hits give low values 0.983 | locus YGL173C, strain kem1, hits give low values 0.99 | locus YGL227W, strain vid30, hits give low values 0.979 | locus YGL240W, strain doc1, hits give low values 0.992 | locus YGL248W, strain PDE1, hits give low values 0.999 | locus YGL253W, strain hxk2, hits give low values 1 | locus YGR135W, strain pre9, hits give low values 1.06 | locus YGR252W, strain gcn5, hits give low values 1.04 | locus YHR013C, strain ard1, hits give low values 0.965 | locus YHR027C, strain rpn1, hits give low values 0.995 | locus YHR030C, strain SLT2, hits give low values 1 and 0.995 | locus YHR079C, strain IRE1 (second series), hits give low values 1.01 | locus YHR079C, strain IRE1, hits give low values 0.989 | locus YHR094C, strain hxt1, hits give low values 1.01 | locus YHR129C, strain ARP1, hits give low values 1.01 | locus YHR142W, strain chs7, hits give low values 0.994 | locus YHR200W, strain rpn10, hits give low values 1 | locus YIL066C, strain RNR3, hits give low values 0.992 | locus YIL073C, strain SPO22, hits give low values 1.07 | locus YIL125W, strain kgd1, hits give low values 0.994 | locus YIR030C, strain dcg1, hits give low values 1.01 | locus YJL092W, strain hpr5, hits give low values 0.983 | locus YJL095W, strain BCK1 (second series), hits give low values 0.988 | locus YJL095W, strain BCK1, hits give low values 1.01 and 0.984 | locus YJL115W, strain asf1, hits give low values 0.991 | locus YJL129C, strain trk1, hits give low values 1.01 | locus YJL134W, strain LCB3, hits give low values 1.01 | locus YJL154C, strain vps35, hits give low values 0.986 | locus YJL164C, strain tpk1, hits give low values 0.985 | locus YJL166W, strain qcr8, hits give low values 0.984 | locus YJL168C, strain set2, hits give low values 1 | locus YJL187C, strain SWE1 (second series), hits give low values 0.992 | locus YJL187C, strain SWE1, hits give low values 0.986
